Test results reported in the supplement of paper PMC12494721.
Structures can show the parent of a compound that is named as a salt.

Experiments:
Conditions in all cases: incubation time: 27 h, anaerobic, 37 °C;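 for the amine columns active = adjusted P below 0.05 in both replicates with a change the same way and a mean fold change under 0.8 or over 1.25; inactive = the rest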
[1] = tested on: Clostridium sporogenes DSM 1664; assay: growth (OD595) fold change vs plate DMSO controls (fold change (ratio)); higher = more growth
Outline: (§1)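 Growth is the fold change relative to the median of plate DMSO controls. Readings came from anaerobic mGAM cultures in 96-well plates grown for 27 h at 37 °C and read at 595 nm. They were blank-subtracted, corrected for compound background with 20 µM compound solutions in water, and converted to OD with a calibration factor of 5. Values are means of 2 biological replicates, and fold changes above 1.5 were set to NA.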

[2] = tested on: Escherichia coli IAI1; assay: as above
Outline: as §1

[3] = tested on: Klebsiella aerogenes DSM 30053; assay: as above
Outline: as §1

[4] = tested on: Ruminococcus gnavus DSM 108212; assay: as above
Outline: as §1

[5] = tested on: Klebsiella aerogenes DSM 30053; assay: fold change of Histamine concentration vs plate DMSO controls (fold change (ratio)); higher = more amine produced, active = hit call of the paper (significant change in both replicates, either direction)
Outline: (§2)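 Each value is the fold change relative to DMSO-only wells on the same plate. Four gut bacterial strains were grown anaerobically in mGAM at 37 °C for 27 h in 80 µL wells, starting at OD 0.1 before a 1:1 dilution, with compounds at 20 µM final (sweeteners 50 µM). Whole cultures were extracted with cold acetonitrile/methanol containing 0.1% formic acid, centrifuged, and amines were quantified by LC–triple-quadrupole MS (dynamic MRM) against external calibration curves with within-batch drift correction. Values are means of 2 biological replicates.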

[6] = tested on: Clostridium sporogenes DSM 1664; assay: fold change of Tryptamine concentration vs plate DMSO controls (fold change (ratio)); higher = more amine produced, active = hit call of the paper (significant change in both replicates, either direction)
Outline: as §2

[7] = tested on: Ruminococcus gnavus DSM 108212; assay: as above
Outline: as §2

[8] = tested on: Escherichia coli IAI1; assay: fold change of Putrescine concentration vs plate DMSO controls (fold change (ratio)); higher = more amine produced, active = hit call of the paper (significant change in both replicates, either direction)
Outline: as §2

[9] = tested on: Klebsiella aerogenes DSM 30053; assay: as above
Outline: as §2

[10] = tested on: Escherichia coli IAI1; assay: fold change of Cadaverine concentration vs plate DMSO controls (fold change (ratio)); higher = more amine produced, active = hit call of the paper (significant change in both replicates, either direction)
Outline: as §2

[11] = tested on: Klebsiella aerogenes DSM 30053; assay: as above
Outline: as §2

[12] = tested on: Ruminococcus gnavus DSM 108212; assay: fold change of 2-Phenylethylamine concentration vs plate DMSO controls (fold change (ratio)); higher = more amine produced, active = hit call of the paper (significant change in both replicates, either direction)
Outline: as §2

SMILES	growth [1]	growth [2]	growth [3]	growth [4]	fold change of Histamine concentration [5]	fold change of Tryptamine concentration [6]	fold change of Tryptamine concentration [7]	fold change of Putrescine concentration [8]	fold change of Putrescine concentration [9]	fold change of Cadaverine concentration [10]	fold change of Cadaverine concentration [11]	fold change of 2-Phenylethylamine concentration [12]
COc1cc(OC)c(C(=O)CCCN2CCCC2)c(OC)c1 [Buflomedil hydrochloride] (20 µM)	1.11	1.03	0.965	0.743	1.08 (inactive)	1.08 (inactive)	1.03 (inactive)	1.04 (inactive)	1.02 (inactive)	1.03 (inactive)	0.997 (inactive)	0.992 (inactive)
Cc1onc(-c2ccccc2)c1-c1ccc(S(N)(=O)=O)cc1 [Valdecoxib] (20 µM)	0.979	0.98	0.973	0.87	1.08 (inactive)	0.955 (inactive)	0.961 (inactive)	1.07 (inactive)	0.983 (inactive)	1.03 (inactive)	0.972 (inactive)	0.92 (inactive)
Cn1c(=O)cc(N2CCC[C@@H](N)C2)n(Cc2ccccc2C#N)c1=O [Alogliptin benzoate] (20 µM)	1.06	0.955	1.09	1.02	0.923 (inactive)	1.01 (inactive)	0.899 (inactive)	1.01 (inactive)	1.01 (inactive)	0.992 (inactive)	1.01 (inactive)	0.897 (inactive)
COc1ccc(C(=O)c2ccccc2O)c(O)c1 [Dioxybenzone] (20 µM)	0.846	0.791	0.972	0.955	0.962 (inactive)	1 (inactive)	0.977 (inactive)	0.86 (inactive)	0.985 (inactive)	1.07 (inactive)	0.996 (inactive)	0.937 (inactive)
CCN(CC)C(=O)c1ccc(O)c(OC)c1 [Ethamivan] (20 µM)	1.12	1.02	1.05	0.873	0.973 (inactive)	1.02 (inactive)	1.04 (inactive)	1.02 (inactive)	1.02 (inactive)	1.01 (inactive)	1.01 (inactive)	1.05 (inactive)
CC1CNc2c(cccc2S(=O)(=O)N[C@@H](CCCNC(=N)N)C(=O)N2CC[C@@H](C)C[C@@H]2C(=O)O)C1 (stereo partly drawn) [Argatroban] (20 µM)	1.12	0.953	1.16	0.732	0.986 (inactive)	0.976 (inactive)	0.987 (inactive)	0.978 (inactive)	1.04 (inactive)	1.01 (inactive)	1 (inactive)	0.937 (inactive)
COC(c1ccccc1)(c1ccccc1)[C@H](Oc1nc(C)cc(C)n1)C(=O)O [Ambrisentan] (20 µM)	0.967	1.2	0.991	1.04	1.07 (inactive)	1.01 (inactive)	1.02 (inactive)	1.21 (inactive)	0.992 (inactive)	0.985 (inactive)	0.997 (inactive)	1.01 (inactive)
C[C@@H]1C[C@H]2[C@@H]3C[C@H](F)C4=CC(=O)C=C[C@]4(C)[C@@]3(Cl)[C@@H](O)C[C@]2(C)[C@H]1C(=O)COC(=O)C(C)(C)C [Clocortolone pivalate] (20 µM)	1.06	1.03	1.04	0.992	1.04 (inactive)	1.04 (inactive)	1.08 (inactive)	1.02 (inactive)	0.999 (inactive)	1.01 (inactive)	0.997 (inactive)	1.17 (inactive)
Nc1ccc(S(=O)(=O)Nc2ncccn2)cc1 [Sulfadiazine] (20 µM)	0.978	0.939	1.06	0.958	0.966 (inactive)	0.955 (inactive)	0.997 (inactive)	0.976 (inactive)	1 (inactive)	1.03 (inactive)	1.01 (inactive)	1.02 (inactive)
NC(=O)NC1NC(=O)NC1=O (stereo not drawn) [Allantoin] (20 µM)	1.05	1.14	1	1.09	1.02 (inactive)	1.11 (inactive)	1.17 (inactive)	1.1 (inactive)	0.972 (inactive)	0.983 (inactive)	1.02 (inactive)	1.05 (inactive)
CO/N=C(\C(=O)N[C@@H]1C(=O)N2C(C(=O)O)=C(COC(N)=O)CS[C@H]12)c1ccco1 [Cefuroxime sodium salt] (20 µM)	0	0.0568	0.796	0.229	1.1 (inactive)	0.031 (active)	0.0602 (active)	0.84 (inactive)	1.03 (inactive)	1.98 (active)	1.07 (inactive)	0.0618 (active)
CO[C@@H]1[C@@H](O[C@@H]2O[C@H](C)[C@@H](O[C@H]3C[C@@](C)(O)[C@@H](O)[C@H](C)O3)[C@H](N(C)C)[C@H]2O)[C@@H](CC=O)C[C@@H](C)[C@@H](O[C@H]2CC[C@H](N(C)C)[C@@H](C)O2)/C=C/C=C/C[C@@H](C)OC(=O)C[C@H]1OC(C)=O [Acetyl spiramycin] (20 µM)	0.00073	1.03	0.958	0.154	0.621 (active)	0.0194 (active)	0.153 (active)	0.875 (inactive)	1.03 (inactive)	0.989 (inactive)	1.03 (inactive)	0.156 (active)
CCCCC1=NC2(CCCC2)C(=O)N1Cc1ccc(-c2ccccc2-c2nnn[nH]2)cc1 [Irbesartan] (20 µM)	1.11	1.03	1.01	1.21	1.05 (inactive)	0.968 (inactive)	0.947 (inactive)	1.02 (inactive)	1.01 (inactive)	1.01 (inactive)	0.995 (inactive)	0.929 (inactive)
OC[C@H]1OC(O)[C@H](O)[C@@H](O)[C@@H]1O (stereo partly drawn) [Glucose/Dextrose] (50 µM)	1.15	0.989	1.01	1.19	1.03 (inactive)	1.01 (inactive)	0.971 (inactive)	0.982 (inactive)	0.872 (inactive)	1.11 (inactive)	1.09 (inactive)	0.935 (inactive)
CCOC(=O)Nc1ccc(NCc2ccc(F)cc2)nc1N [Flupirtine] (20 µM)	1.18	0.973	1.04	0.999	0.95 (inactive)	0.95 (inactive)	1.01 (inactive)	1.03 (inactive)	0.993 (inactive)	1.01 (inactive)	0.999 (inactive)	1.03 (inactive)
COC(=O)C1=C(C)NC(C)=C(C(=O)O[C@H]2CCN(Cc3ccccc3)C2)[C@H]1c1cccc([N+](=O)[O-])c1 [Barnidipine Hydrochloride] (20 µM)	0.993	1.08	0.991	1.06	1.01 (inactive)	0.969 (inactive)	0.992 (inactive)	0.989 (inactive)	0.999 (inactive)	1.02 (inactive)	1.01 (inactive)	0.944 (inactive)
O=C1[C@H]2CCCC[C@H]2C(=O)N1CCCCN1CCN(c2nsc3ccccc23)CC1 [Perospirone hydrochloride] (20 µM)	1.12	0.968	1.01	1.32	0.986 (inactive)	1.02 (inactive)	0.767 (inactive)	0.989 (inactive)	1.01 (inactive)	1.03 (inactive)	1.02 (inactive)	0.819 (inactive)
C[C@]12CC[C@H]3[C@@H](CCC4=CC(=O)CC[C@@]43C)[C@@H]1CC[C@@H]2C(=O)CO [Deoxycorticosterone] (20 µM)	1.18	1.09	1.02	1.11	0.959 (inactive)	0.963 (inactive)	1.03 (inactive)	1.25 (inactive)	0.962 (inactive)	0.96 (inactive)	1.03 (inactive)	1.06 (inactive)
CC(=O)N[C@H]1[C@H]([C@H](O)[C@H](O)CO)OC(C(=O)O)=C[C@@H]1NC(=N)N [Zanamivir] (20 µM)	0.953	1.02	0.977	0.992	1.01 (inactive)	1 (inactive)	1.06 (inactive)	0.946 (inactive)	0.962 (inactive)	0.886 (inactive)	0.991 (inactive)	1.09 (inactive)
CCC1(c2ccccc2)NC(=O)N(C)C1=O (stereo not drawn) [Mephenytoin] (20 µM)	0.908	1.05	1.11	1.14	0.905 (inactive)	1.09 (inactive)	1.02 (inactive)	1.06 (inactive)	1.02 (inactive)	1.01 (inactive)	1.02 (inactive)	1.03 (inactive)
Nc1nc(O)c2ncn(CCC(CO)CO)c2n1 [Penciclovir] (20 µM)	1.11	1.12	1.06	1.14	0.824 (inactive)	1.07 (inactive)	1.08 (inactive)	1.08 (inactive)	0.962 (inactive)	0.996 (inactive)	1.02 (inactive)	1.12 (inactive)
C[C@H](NCc1ccc(OCc2cccc(F)c2)cc1)C(N)=O [Safinamide] (20 µM)	0.894	0.992	1	1.07	1.02 (inactive)	1.03 (inactive)	0.99 (inactive)	1 (inactive)	1 (inactive)	1.02 (inactive)	0.983 (inactive)	0.96 (inactive)
COc1ccccc1OCCNCC(O)COc1cccc2[nH]c3ccccc3c12 (stereo not drawn) [Carvedilol] (20 µM)	0.934	0.974	0.98	1.01	0.972 (inactive)	1.03 (inactive)	0.977 (inactive)	0.987 (inactive)	0.98 (inactive)	1.02 (inactive)	0.989 (inactive)	0.998 (inactive)
CCCNC(C)(C)C(=O)Nc1ccccc1C [Quatacaine] (20 µM)	1.01	0.991	0.979	0.952	1.01 (inactive)	1.01 (inactive)	1.05 (inactive)	0.994 (inactive)	1 (inactive)	0.951 (inactive)	0.997 (inactive)	1.04 (inactive)
